Data from PubChem BioAssay AID1159580 (chemical genetic matrix, 2015).
“And” between values parts separate entries of the source, which are not always exact repeats. Identical values can stand only once. The campaign covered roughly 5,500 compounds. About 2,000 (36%) were called active. About 18% were inconclusive and are not listed. No stated cut-off is given here; in the data, active means normalized growth mostly below about 0.91 (no sharp cut-off); inconclusive means no clear call, values can overlap the other calls; inactive means mostly above about 0.92. Some of the results follow.

Test: chemical genetic growth profiling, strain panel (AID 1159580);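 further: tested at 20 µM; growth read once vehicle control cultures reached saturation at 30 °C; 1 = growth at the plate median or of vehicle wells; lower values mean less growth of the strain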
Settings: growth OD

Measured: normalized growth

CC(=O)OCC(COC(C)=O)OC(C)=O
inactive: S. cerevisiae deletion strains, locus YAL013W, strain DEP1, active compounds read low 1.01 | S. cerevisiae deletion strains, locus YBR021W, strain FUR4, active compounds read low 1.02 | S. cerevisiae deletion strains, locus YBR229C, strain ROT2, active compounds read low 1 | S. cerevisiae deletion strains, locus YCL029C, strain bik1, active compounds read low 1.03 | S. cerevisiae deletion strains, locus YDL035C, strain GPR1, active compounds read low 1.02 | S. cerevisiae deletion strains, locus YDL074C, strain BRE1, active compounds read low 1.02 | S. cerevisiae deletion strains, locus YDL101C, strain DUN1, active compounds read low 1.02 | S. cerevisiae deletion strains, locus YDL134C, strain PPH21, active compounds read low 1.01 | S. cerevisiae deletion strains, locus YDL185W, strain tfp1, active compounds read low 1.01 | S. cerevisiae deletion strains, locus YDL192W, strain arf1, active compounds read low 1.02 | S. cerevisiae deletion strains, locus YDR101C, strain arx1, active compounds read low 1 | S. cerevisiae deletion strains, locus YDR150W, strain NUM1, active compounds read low 1.01 | S. cerevisiae deletion strains, locus YDR162C, strain NBP2, active compounds read low 1.01 | S. cerevisiae deletion strains, locus YDR318W, strain mcm21, active compounds read low 1.01 | S. cerevisiae deletion strains, locus YDR388W, active compounds read low 1.01 | S. cerevisiae deletion strains, locus YDR502C, strain sam2, active compounds read low 1 | S. cerevisiae deletion strains, locus YEL061C, strain CIN8, active compounds read low 1.01 | S. cerevisiae deletion strains, locus YER110C, active compounds read low 1.01 | S. cerevisiae deletion strains, locus YER155C, strain BEM2, active compounds read low 0.999 | S. cerevisiae deletion strains, locus YER167W, strain BCK2, active compounds read low 1.01 | S. cerevisiae deletion strains, locus YGL078C, strain dbp3, active compounds read low 1.01 | S. cerevisiae deletion strains, locus YGL086W, strain mad1, active compounds read low 1 | S. cerevisiae deletion strains, locus YGL248W, strain PDE1, active compounds read low 1.01 | S. cerevisiae deletion strains, locus YGR078C, strain PAC10, active compounds read low 1.02 | S. cerevisiae deletion strains, locus YGR135W, strain pre9, active compounds read low 1.01 | S. cerevisiae deletion strains, locus YGR229C, strain SMI1, active compounds read low 1.02 | S. cerevisiae deletion strains, locus YGR252W, strain gcn5, active compounds read low 0.969 | S. cerevisiae deletion strains, locus YHR030C, strain SLT2, active compounds read low 1.01 and 0.958 | S. cerevisiae deletion strains, locus YHR079C, strain IRE1 (second series), active compounds read low 1.01 | S. cerevisiae deletion strains, locus YHR079C, strain IRE1, active compounds read low 0.989 | S. cerevisiae deletion strains, locus YHR094C, strain hxt1, active compounds read low 1.01 | S. cerevisiae deletion strains, locus YHR129C, strain ARP1, active compounds read low 1.01 | S. cerevisiae deletion strains, locus YHR200W, strain rpn10, active compounds read low 1.01 | S. cerevisiae deletion strains, locus YIL066C, strain RNR3, active compounds read low 1.03 | S. cerevisiae deletion strains, locus YIL073C, strain SPO22, active compounds read low 1.02 | S. cerevisiae deletion strains, locus YIL125W, strain kgd1, active compounds read low 1 | S. cerevisiae deletion strains, locus YIR030C, strain dcg1, active compounds read low 1.01 | S. cerevisiae deletion strains, locus YJL095W, strain BCK1, active compounds read low 1.02 and 0.962 | S. cerevisiae deletion strains, locus YJL134W, strain LCB3, active compounds read low 1.01 | S. cerevisiae deletion strains, locus YJL168C, strain set2, active compounds read low 1.01 | S. cerevisiae deletion strains, locus YJL187C, strain SWE1 (second series), active compounds read low 1.03 | S. cerevisiae deletion strains, locus YJR043C, strain POL32, active compounds read low 1.02 | S. cerevisiae deletion strains, locus YJR066W, strain TOR1, active compounds read low 0.936 | S. cerevisiae deletion strains, locus YJR075W, strain HOC1, active compounds read low 1.03 | S. cerevisiae deletion strains, locus YKL009W, strain mrt4, active compounds read low 1.02 | S. cerevisiae deletion strains, locus YKL068W, active compounds read low 1 | S. cerevisiae deletion strains, locus YKL085W, strain MDH1 (second series), active compounds read low 1.01 | S. cerevisiae deletion strains, locus YKL085W, strain MDH1, active compounds read low 1.01 | S. cerevisiae deletion strains, locus YKL190W, strain CNB1, active compounds read low 1.01 | S. cerevisiae deletion strains, locus YKR001C, strain vps1, active compounds read low 1.02 | S. cerevisiae deletion strains, locus YLR039C, strain RIC1, active compounds read low 0.991 | S. cerevisiae deletion strains, locus YLR058C, strain SHM2, active compounds read low 1.01 | S. cerevisiae deletion strains, locus YLR102C, strain apc9, active compounds read low 0.997 | S. cerevisiae deletion strains, locus YLR113W, strain HOG1, active compounds read low 1 | S. cerevisiae deletion strains, locus YLR262C, strain YPT6, active compounds read low 1.03 | S. cerevisiae deletion strains, locus YLR268W, strain sec22, active compounds read low 1.03 | S. cerevisiae deletion strains, locus YLR330W, strain CHS5, active compounds read low 1.02 | S. cerevisiae deletion strains, locus YLR342W, strain FKS1 (second series), active compounds read low 1.01 | S. cerevisiae deletion strains, locus YLR371W, strain rom2, active compounds read low 1.01 | S. cerevisiae deletion strains, locus YLR418C, strain cdc73, active compounds read low 1.02 | S. cerevisiae deletion strains, locus YML016C, strain PPZ1, active compounds read low 1.01 | S. cerevisiae deletion strains, locus YML032C, strain rad52, active compounds read low 1.03 | S. cerevisiae deletion strains, locus YML124C, strain tub3, active compounds read low 1 | S. cerevisiae deletion strains, locus YMR078C, strain ctf18, active compounds read low 1.01 | S. cerevisiae deletion strains, locus YMR223W, strain ubp8, active compounds read low 1 | S. cerevisiae deletion strains, locus YMR263W, strain SAP30, active compounds read low 1.02 | S. cerevisiae deletion strains, locus YMR307W, strain GAS1, active compounds read low 0.998 | S. cerevisiae deletion strains, locus YNL067W, strain RPL9B, active compounds read low 1.03 | S. cerevisiae deletion strains, locus YNL128W, strain TEP1, active compounds read low 1.02 | S. cerevisiae deletion strains, locus YNL153C, strain GIM3, active compounds read low 1.02 | S. cerevisiae deletion strains, locus YNL183C, strain NPR1, active compounds read low 0.949 | S. cerevisiae deletion strains, locus YNL233W, strain BNI4, active compounds read low 1.01 | S. cerevisiae deletion strains, locus YNL250W, strain rad50, active compounds read low 1 | S. cerevisiae deletion strains, locus YNL271C, strain bni1, active compounds read low 1.02 | S. cerevisiae deletion strains, locus YNL298W, strain CLA4, active compounds read low 1.02 | S. cerevisiae deletion strains, locus YNL307C, strain MCK1, active compounds read low 1.01 | S. cerevisiae deletion strains, locus YNL322C, strain KRE1, active compounds read low 1.01 | S. cerevisiae deletion strains, locus YNR052C, strain pop2, active compounds read low 1.01 | S. cerevisiae deletion strains, locus YOL006C, strain TOP1, active compounds read low 1.05 | S. cerevisiae deletion strains, locus YOL012C, strain htz1 1.07 | S. cerevisiae deletion strains, locus YOL147C, strain pex11, active compounds read low 1.01 | S. cerevisiae deletion strains, locus YOR061W, strain CKA2, active compounds read low 1.01 | S. cerevisiae deletion strains, locus YOR069W, strain VPS5, active compounds read low 1.01 | S. cerevisiae deletion strains, locus YOR136W, strain idh2, active compounds read low 1.01 | S. cerevisiae deletion strains, locus YOR144C, strain elg1, active compounds read low 0.998 | S. cerevisiae deletion strains, locus YOR184W, strain ser1, active compounds read low 1.02 | S. cerevisiae deletion strains, locus YOR231W, strain MKK1, active compounds read low 0.993 | S. cerevisiae deletion strains, locus YOR316C, strain cot1, active compounds read low 1.01 | S. cerevisiae deletion strains, locus YPL055C, strain LGE1, active compounds read low 1.06 | S. cerevisiae deletion strains, locus YPL241C, strain CIN2, active compounds read low 1.01 | S. cerevisiae deletion strains, locus YPL256C, strain CLN2, active compounds read low 0.989 | S. cerevisiae deletion strains, locus YPR119W, strain clb2, active compounds read low 1.01 | S. cerevisiae deletion strains, locus YPR141C, strain kar3, active compounds read low 1.01 | S. cerevisiae deletion strains, locus YPR163C, strain tif3, active compounds read low 1.02 | S. cerevisiae deletion strains, locus YPR167C, strain met16, active compounds read low 1.01 | S. cerevisiae deletion strains, strain wtn01, active compounds read low 1.04 | S. cerevisiae strains, strain wild type, active compounds read low 1.02
